This is an account of results in the supplement of paper PMC4894684.

The structures appear in SMILES notation. Structures can show the parent of a compound that is named as a salt. ± gives the standard deviation of the averaged measurements.

The subject of the assay is Toxoplasma gondii RH (in HFF). The assay can be described thus: parasite growth relative to the screen mean (all compounds = 100%); higher = less inhibition of parasite growth. The settings on record: 5 µM; 72 h; oxygen 21 %. The method in brief:
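Each value is parasite growth expressed against the screen mean, averaged over two screens, where the mean of all compounds = 100%. The screen used 5 µM final compound on confluent human foreskin fibroblasts infected with RH β-Gal–GFP Toxoplasma (MOI 1:5) within 2 h and grown 72 h at 21% O2. Parasite number was measured by a CPRG β-Gal assay against in-plate standard curves.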
On to `COc1ccc(OC)c2c(=S)c3ccccc3[nH]c12`, for which the parasite growth turned out to be 171 ± 20%.

`COc1cccc2c1C(=O)c1c(O)c3c(c(O)c1C2=O)C[C@@](O)(C(=O)CO)C[C@@H]3O[C@H]1C[C@H](N)[C@H](O)[C@H](C)O1` [Doxorubicin hydrochloride] registered a parasite growth of 18.4 ± 7.7%.

`Oc1cc2c(cc1O)CN(C(=S)NCCc1ccc(Cl)cc1)CCC2` [Capsazepine] had a parasite growth of 150 ± 30%.

On to `CC1(C)CCC(C)(C)c2cc(C3(c4ccc(C(=O)O)cc4)OCCO3)ccc21`, for which the parasite growth was determined as 115 ± 34%.

As to `Cc1cc(F)c(Nc2ncnc3cc(OCc4ccccc4)ccc23)cc1O`, the parasite growth stood at 11.2 ± 13%.

As for `Fc1ccc(C(c2ccc(F)cc2)N2CCN(C/C=C/c3ccccc3)CC2)cc1` [Flunarizine dihydrochloride], the parasite growth is 56.3 ± 12%.

The molecule `Cn1cc(/C=C2\C(=O)Nc3cccnc32)c2ccccc21` showed a parasite growth of 131 ± 5.3%.

`CCc1ccc2c(-c3cccc(Cl)c3)nc(=O)n(CC)c2n1` came in with a parasite growth of 152 ± 17%.

As for `O=C1NC(=O)c2cc(Nc3ccccc3)c(Nc3ccccc3)cc21`, the parasite growth is 176 ± 43%.

Regarding `CC(C)NCC(O)COc1ccccc1-n1cccc1` (centres undefined) [Isamoltane hemifumarate], the parasite growth came to 97 ± 39%.

With `CS(=O)(=O)CCNCc1nc(-c2ccc3ncnc(Nc4ccc(OCc5cccc(F)c5)c(Cl)c4)c3c2)cs1`, the parasite growth is 63.4 ± 19%.

With `CC(C(O)c1ccc(O)cc1)N1CCC(Cc2ccccc2)CC1` (centres undefined) [Ifenprodil hemitartrate], the parasite growth stood at 116 ± 4.3%.

In the case of `C[C@@H](CN1CCC(Cc2ccccc2)CC1)[C@@H](O)c1ccc(O)cc1` [Ro 25-6981 maleate], the parasite growth was determined as 121 ± 23%.

`C[C@@H]1C[C@H]2[C@@H]3CCC4=CC(=O)C=C[C@]4(C)[C@@]3(F)[C@@H](O)C[C@]2(C)[C@@]1(O)C(=O)CO` [Dexamethasone]: the parasite growth came to 141 ± 12%.
